Data reported in PubChem BioAssay AID771 (SRMLSC, 2007).
The whole screen tested about 3,300 compounds, of which about 55 (2%) were called active.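 The calls were made as follows: active = growth inhibition above 90%, meaning viable cell count by imaging cut by more than 90% versus vehicle controls; inactive = growth inhibition below 90%.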 This excerpt belongs to a sample that is enriched for actives.

Assay: HT29 colon tumor cell growth inhibition, primary screen, imaging, high content imaging, 48 h, CellTiter-Glo (AID 771);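 as to condensed nuclei: condensed means Hoechst nuclear area under control median minus 1.5 SD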
Conditions: HCS imaging cell count, at 10 µM, stronger effect = higher value; for condensed nuclei: measured here: percent cells with condensed nuclei
[1] = measured here: ATP CellTiter-Glo viability inhibition

SMILES	growth inhibition	growth inhibition [1] [%]	condensed nuclei [%]
COC(=O)c1cc(Br)c(=O)n(CCc2ccc(F)cc2)c1	43.4% (inactive)	17.2	1.12
CCN(CC)c1ccc2cc(-c3nnc(-c4ccncc4)o3)c(=O)oc2c1	100% (active)	-8.56	1.36
Cc1cccc(OCc2nc(C)cc(=O)[nH]2)c1	37.9% (inactive)	1.04	2.19
Fc1ccccc1-c1nc(NCCCN2CCOCC2)c2ccccc2n1	40% (inactive)	34.1	7.24
Cc1ccc(NC(=O)c2cc(N3CCOCC3)nc3ccccc23)cc1	52% (inactive)	31.6	7.65
CCN(CC)c1ccc(-c2nn3c(-c4cccnc4)nnc3s2)cc1	90.1% (active)	75	4.92
c1ccc(CN2CCN(c3ncnc4c3[nH]c3ccccc34)CC2)cc1	89.4% (inactive)	57.3	10.8
OCCN1CCN(CCCN2c3ccccc3Sc3ccc(C(F)(F)F)cc32)CC1	99.7% (active)		57
CCOC(=O)c1[nH]c2ccc(OC)cc2c1NC(=O)CCN1CCc2ccccc2C1	24.3% (inactive)	4.08	9.73
Cc1ccc2[nH]c3c(N4CCOCC4)ncnc3c2c1	42.1% (inactive)	15.8	0.48
CN1CCN(c2ncnc3c2[nH]c2ccc(F)cc23)CC1	64.5% (inactive)	10	2.81
CCN(CC)CCNC(=O)c1ccccc1N	25.6% (inactive)	4.22	0.38
CN(C)CCCN1c2ccccc2Sc2ccc(C(F)(F)F)cc21	93.8% (active)		30.8
Cc1cc(C)nc(NC2=NCC(=O)N2c2cccc(Cl)c2)n1	27.2% (inactive)	-9.73	3.28
O=C(CCN1CCc2ccccc2CC1)c1ccc2c(c1)OCCO2	18.3% (inactive)	14.1	1.32
C(=N\n1cnnc1)/c1cccc(Oc2ccccc2)c1	-29.2% (inactive)	-4.38	2.95
CNC(=O)Nc1cccc(NC(=O)NC)n1	24.6% (inactive)	6.59	0.95
CN(C)CC(O)COc1cccc(OCC(O)CN(C)C)c1 (stereo not given)	26.5% (inactive)	-7	1.99
COc1cccc(-c2nc(N3CCN(Cc4ccccc4)CC3)c3ccccc3n2)c1O	-8.14% (inactive)	0.87	2.41
